Compound activity: PubChem, several laboratories
In the library only some 22% were active in any assay of this set; here they are far more common.
Measles CPE: protection of cells from measles virus | Measles virus-infected cells, CPE protection, absorbance | protection (pct of control), % at 4 µM | 140,000 compounds, 1.5% hits | AID 841; in the data active = protection mostly above about 24%, no sharp cut-off; inactive = mostly below about 26%
CYP2C9 act: increases human cytochrome P450 2C9 activity. P11712. recombinant CYP2C9, luciferin-H conversion, luminescence; hits give high values; factor 1 = untreated enzyme, 0 = blocked. activation factor at 5 µM. 96,000 compounds, 1.4% hits;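 active = activation factor of 2 or more for CYP2C9 at a 5 µM dose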;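 note: 0 = sulfaphenazole-blocked wells and 1 = vehicle-only wells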
Target sequence (P11712 whole entry, looked up): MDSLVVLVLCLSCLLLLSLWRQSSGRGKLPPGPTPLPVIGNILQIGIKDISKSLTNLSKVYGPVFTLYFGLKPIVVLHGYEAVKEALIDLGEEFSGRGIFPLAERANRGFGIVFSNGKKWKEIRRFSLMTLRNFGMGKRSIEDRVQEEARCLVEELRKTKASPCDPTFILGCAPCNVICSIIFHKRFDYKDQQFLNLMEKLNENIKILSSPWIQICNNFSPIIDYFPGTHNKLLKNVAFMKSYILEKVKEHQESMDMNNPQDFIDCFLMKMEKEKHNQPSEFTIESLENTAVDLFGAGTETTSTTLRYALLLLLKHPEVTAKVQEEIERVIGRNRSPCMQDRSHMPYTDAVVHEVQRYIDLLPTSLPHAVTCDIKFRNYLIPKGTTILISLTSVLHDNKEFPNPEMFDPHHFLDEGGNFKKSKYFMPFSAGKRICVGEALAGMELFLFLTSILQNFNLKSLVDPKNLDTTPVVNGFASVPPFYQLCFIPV
CYP2C19 inh: blocks human cytochrome P450 2C19; P33261; CYP2C19 Supersomes, luciferin-H EGE luminescence, 30 min; inhibition, % at 5 µM; 96,000 compounds, 21% hits; AID 778;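 active = CYP2C19 inhibition above a set limit at 5 µM in the primary screen, cut at about 50% in these data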;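 note: plate controls were negative control wells for no effect and 2.5 mM tranylcypromine positive control for full effect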
CYP2C19 act: activators of human cytochrome P450 2C19; P33261; recombinant CYP2C19, luciferin-H EGE luminescence; hits give high values; 0 = fully inhibited enzyme, 1 = untreated enzyme; activation factor at 5 µM; 96,000 tested, under 10 active; AID 1025;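 active = activation factor of at least 2 at 5 µM in the primary screen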;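 note: 0 = wells with 2.5 mM tranylcypromine and 1 = vehicle-only wells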
CYP2C9 inh: inhibitors of human CYP2C9 | CYP2C9 Supersomes, luciferin-H conversion, luminescence | 96,000 compounds, 20% hits | inhibition, % at 5 µM | AID 777;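 active = blocking of liver enzyme CYP2C9 beyond about 50% at 5 µM, limit read from the data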
The depositor's hits bear a star; x = not tested or not shown.

SMILES | Measles CPE | CYP2C9 act | CYP2C19 inh | CYP2C19 act | CYP2C9 inh
O=C(c1ccc(Br)cc1)N1CCCC1 | 4.0 | 1.1 | -5.7 | 1.1 | -14.3
CC(Sc1ccc(Cl)cc1)C(=O)Nc1ccccc1-c1ccccc1 (stereo not drawn) | 5.0 | x | x | x | x
CC1(C)C(c2ccccc2)=NC(c2ccccc2)N1O (stereo not drawn) | 4.6 | 1.1 | 40.0 | 0.6 | -9.6
COCCn1nnnc1C(C(C)C)N(Cc1cccnc1)Cc1cc2cc(OC)ccc2[nH]c1=O (stereo not drawn) | 0.3 | 1.3 | -15.1 | 1.2 | -29.4
COc1cc(OC)cc(-c2nnc(SCC(=O)N(Cc3ccccc3)C(C)(C)C)o2)c1 | 16.8 | 1.1 | 78.2* | 0.2 | -10.2
Nc1c(C(=O)NC2CCCC2)sc2nc(-c3cccs3)ccc12 | 3.0 | 0.6 | 71.9* | 0.3 | 43.6
CC(C)(C)NS(=O)(=O)c1ccc(NS(=O)(=O)c2ccc(F)cc2)cc1 | 4.1 | 0.1 | 37.6 | 0.6 | 92.9*
CCC(C)[C@@H](C(=O)Nc1ccc(OC)c(OC)c1)N1Cc2ccccc2C1=O (stereo partly drawn) | 6.5 | 0.8 | 43.9 | 0.6 | 22.2
O=C1CSc2ccccc2N1Cc1ccc(F)cc1 | 21.2 | 0.3 | 68.9* | 0.3 | 70.5*
C/C(N)=C(/C#N)C(=O)COC(=O)CSc1ccccc1 | 5.2 | 0.6 | 47.5 | 0.5 | 40.0
CC(C)c1ccc(/C=N/NC(=O)c2c(Cl)cnn2C)cc1 | 9.7 | x | x | x | x
CN(C)CCNC(=O)C1CC(=O)N(c2ccc(F)c(Cl)c2)C1 (stereo not drawn) | 13.0 | 1.3 | 7.5 | 0.9 | -27.6
COc1ccc(CCNC(=O)c2cc(C(C)C)on2)cc1OC | 20.2 | 0.9 | 35.4 | 0.6 | 6.2
CC(C)(C)NC(=O)CC(c1ccccc1)c1ccccc1O (stereo not drawn) | 11.4 | 0 | 89.7* | 0.1 | 96.2*
COc1ccc(CCNC(=O)CCc2ccc(S(=O)(=O)NC(C)C)cc2)cc1OC | 14.8 | x | x | x | x
O=C(CSc1ncnc2scc(-c3ccccc3)c12)N1CCN(Cc2ccc3c(c2)OCO3)CC1 | 40.4 | x | x | x | x
CN(C)c1ccc(/C=N/Nc2ccc(-n3ccnc3)nn2)cc1 | 0.8 | 0.3 | 62.0* | 0.4 | 69.6*
COc1cc2c(cc1OC)CN(C(C)C(=O)Nc1ccc(NC(C)=O)cc1)CC2 (stereo not drawn) | 12.1 | 0.7 | 18.0 | 0.8 | 30.8
Cc1cccc2cc(CN(Cc3ccco3)C(c3nnnn3CCc3ccccc3)C(C)C)c(=O)[nH]c12 (stereo not drawn) | 27.8 | 0.2 | 78.2* | 0.2 | 83.2*
Cc1cccc(C)c1NC(=O)/C(=C/c1ccco1)c1ccccc1 | 12.3 | 0.3 | 43.3 | 0.6 | 69.6*
COc1ccc(Br)cc1CNC(=O)CCc1nc(-c2ccccc2F)no1 | 16.6 | 0.4 | 65.4* | 0.3 | 56.8*
CC(C)NS(=O)(=O)c1ccc(CCC(=O)NCc2ccco2)cc1 | 6.6 | 0.8 | 29.9 | 0.7 | 20.5
Cc1ccc(CNc2ccc3c(c2)OCO3)cc1 | 25.2 | 0.9 | 22.3 | 0.8 | 9.6
CC(C)(C)OC(=O)NNC(=S)NCc1ccc(Cl)cc1 | 3.5 | 0.4 | 56.6* | 0.4 | 55.4*
O=C(Nc1ccccc1N1CCN(C(=O)c2ccc(Cl)cc2)CC1)c1cc2ccccc2o1 | 7.4 | 0.1 | 75.1* | 0.2 | 91.8*
SMILES | Measles CPE | CYP2C9 act | CYP2C19 inh | CYP2C19 act | CYP2C9 inh
COc1cc(SC)ccc1C(=O)Nc1ccccc1 | 20.2 | 1.3 | -37.4 | 1.4 | -25.1
Cc1noc(C)c1COc1cccc(C(=O)N2CCN(C/C=C/c3ccccc3)CC2)c1 | 8.7 | 0.1 | 89.7* | 0.1 | 87.5*
Cc1ccccc1N1CCN(S(=O)(=O)c2ccccc2)CC1 | 6.9 | x | x | x | x
CN(C)S(=O)(=O)c1ccc(NC(=O)c2cc3ccccc3o2)cc1 | 13.0 | 1 | 14.2 | 0.9 | 3.3
Cc1cc(C)n(-c2nc3c(c(=O)[nH]c(=O)n3C)n2CC(O)COc2ccccc2C)n1 (stereo not drawn) | -0.1 | 0.8 | 74.2* | 0.3 | 19.0
O=C(CSc1nc2ccccc2[nH]1)N1CCN(S(=O)(=O)c2ccc(Cl)cc2)CC1 | 15.0 | 0.8 | 8.1 | 0.9 | 18.0
O=C(Nc1ccc2c(c1)OCO2)c1noc2c1CCCCC2 | 6.7 | 0.1 | 21.8 | 0.8 | 88.7*
CCNc1oc(COc2cccc(C)c2)nc1C#N | 37.9* | 0.5 | 97.8* | 0 | 50.9*
CCOc1ccc(-n2c(Cc3cc(=O)[nH]c(=O)[nH]3)nnc2SCC(N)=O)cc1 | 1.9 | 0.8 | 11.7 | 0.9 | 16.6
Cc1cccc(NC(=O)C2CCN(c3nccc(C)n3)CC2)c1 | x | 1.4 | 70.0* | 0.3 | -44.4
CCc1ccccc1N1CCN(S(=O)(=O)c2cc(OC)ccc2OC)CC1 | 19.5 | 0 | 100.0* | 0 | 98.7*
O=C(OCc1c(Cl)nc2sccn12)c1cc2c(s1)CCCC2 | 2.8 | 1.2 | -10.9 | 1.1 | -24.5
Cc1ccc(SC(C)c2nc(-c3ccncc3)no2)cc1 (stereo not drawn) | 2.5 | 0 | 99.6* | 0 | 96.5*
